Experimental data from PMC5540273 (PLoS ONE, 2017).

Legend:
Conditions in all cases: concentration: 1 μM, replicates: in singlicate; n = 1
[1] = test system: RPS6KA4(Kin.Dom.1-N-terminal)
[2] = test system: RPS6KA4(Kin.Dom.2-C-terminal)
[3] = test system: RPS6KA5(Kin.Dom.1-N-terminal)
[4] = test system: RPS6KA5(Kin.Dom.2-C-terminal)
[5] = test system: T1, RSK1(Kin.Dom.1-N-terminal)
T1 construct: gene RPS6KA1

[6] = test system: T2, RSK1(Kin.Dom.2-C-terminal)
T2 construct: gene RPS6KA1

[7] = test system: T3, RSK2(Kin.Dom.1-N-terminal)
T3 construct: gene RPS6KA3

[8] = test system: T4, RSK2(Kin.Dom.2-C-terminal)
T4 construct: gene RPS6KA3

[9] = test system: T5, RSK3(Kin.Dom.1-N-terminal)
T5 construct: gene RPS6KA2

[10] = test system: T6, RSK3(Kin.Dom.2-C-terminal)
T6 construct: gene RPS6KA2

[11] = test system: T7, RSK4(Kin.Dom.1-N-terminal)
T7 construct: gene RPS6KA6

[12] = test system: T8, RSK4(Kin.Dom.2-C-terminal)
T8 construct: gene RPS6KA6

S6K1 = test system: S6K1
SBK1 = test system: SBK1
SGK2 = test system: SGK2
SGK3 = test system: SGK3
SGK = test system: SGK
SIK2 = test system: SIK2
SIK = test system: SIK
SLK = test system: SLK
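Also: KINOMEscan kinase panel screen.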

| SMILES | %Inh [1] [%] | %Inh [2] [%] | %Inh [3] [%] | %Inh [4] [%] | %Inh [5] [%] | %Inh [6] [%] | %Inh [7] [%] | %Inh [8] [%] | %Inh [9] [%] | %Inh [10] [%] | %Inh [11] [%] | %Inh [12] [%] | %Inh (S6K1) [%] | %Inh (SBK1) [%] | %Inh (SGK2) [%] | %Inh (SGK3) [%] | %Inh (SGK) [%] | %Inh (SIK2) [%] | %Inh (SIK) [%] | %Inh (SLK) [%] |
| --- | --- | --- | --- | --- | --- | --- | --- | --- | --- | --- | --- | --- | --- | --- | --- | --- | --- | --- | --- | --- |
| COC(=O)Nc1nc2ccc(Oc3ccc(NC(=O)Nc4cc(C(F)(F)F)ccc4F)cc3)cc2n1C.Cl [GW692089] | 6 | 0 | 0 | 0 | 0 | 0 | 40 | 0 | 0 | 0 | 0 | 0 | 1 | 4 | 0 | 20 | 8 | 0 | 1 | 49 |
| Nc1ncnc2c1nc(-c1ccccc1)n2-c1ccccc1 [SKF-97293] | 9 | 10 | 16 | 11 | 19 | 0 | 40 | 27 | 18 | 0 | 36 | 0 | 29 | 53 | 0 | 16 | 23 | 0 | 8 | 0 |
| Cn1cc(-c2ccc3c(c2)CCN3C(=O)Cc2cccc(Cl)c2)c2c(N)ncnc21 [GSK2606590] | 22 | 0 | 40 | 0 | 4 | 0 | 1 | 0 | 16 | 0 | 0 | 19 | 0 | 9 | 0 | 0 | 0 | 0 | 10 | 67 |
| CCS(=O)(=O)c1ccc(OC)c(Nc2nccc(-c3c(-c4cccc(NC(=O)c5c(F)cccc5F)c4)nn4ncccc34)n2)c1 [GSK326180] | 16 | 0 | 25 | 0 | 64 | 0 | 0 | 0 | 29 | 0 | 0 | 0 | 6 | 0 | 5 | 0 | 0 | 0 | 3 | 54 |
| COc1ccc(Nc2nccc(N3CCC(NC(=O)Nc4cccc(OC)c4)C3)n2)cc1 (centres unmarked) [GSK1379742] | 15 | 0 | 10 | 0 | 0 | 0 | 15 | 1 | 0 | 0 | 0 | 24 | 0 | 0 | 0 | 0 | 3 | 0 | 0 | 17 |
| CC(=O)Nc1nc2cnc(Nc3cc(NC(=O)c4cccc(C5(C#N)CC5)c4Cl)ccc3C)nc2s1 | 0 | 0 | 14 | 5 | 0 | 25 | 0 | 0 | 0 | 10 | 0 | 18 | 14 | 0 | 0 | 0 | 0 | 6 | 29 | 23 |
| O=C(Nc1cccc(Oc2ccc3nc(NC(=O)C4CC4)cn3n2)c1)c1ccccc1C(F)(F)F | 35 | 0 | 0 | 17 | 6 | 0 | 0 | 55 | 6 | 0 | 0 | 0 | 0 | 0 | 7 | 0 | 0 | 28 | 1 | 32 |
| CC(C)(C)c1ccc2nccc(Nc3cccc(O)c3)c2c1 [GW856795] | 0 | 0 | 0 | 0 | 0 | 0 | 0 | 49 | 19 | 30 | 0 | 27 | 9 | 0 | 1 | 0 | 15 | 0 | 0 | 55 |
| CCc1ccc(-c2ccc3c(c2)-c2c(cnn2C)S(=O)(=O)N3C)cc1 | 5 | 0 | 7 | 0 | 10 | 0 | 0 | 29 | 17 | 13 | 0 | 0 | 4 | 0 | 0 | 0 | 0 | 4 | 6 | 0 |
| Cl.c1ccc(-c2ccc3c(Nc4ccc5[nH]ncc5c4)ccnc3c2)nc1 [GW440137] | 0 | 0 | 2 | 34 | 20 | 6 | 0 | 0 | 6 | 0 | 0 | 0 | 0 | 0 | 0 | 21 | 58 | 0 | 0 | 31 |
